A number with no mark means an inactive call. Inconclusive results are not listed. Where a call stands in place of a potency, no number is given. Calls of active or inactive are those of the source. Unless noted, calls come from the whole dose curve; as a rule, active = well fitted curve in the direction sought with a large enough effect; inconclusive = small, poorly fitted or top-dose-only effect, or another doubt; inactive = no such curve, though single readings can be large; an effect the other way counts as inactive or inconclusive.
How the values were obtained:
[1] = biological target: D(1A) dopamine receptor (Homo sapiens) (UniProt P21728); test: HTS Assay for Allosteric Agonists of the Human D1 Dopamine Receptor: Primary Screen for Potentiators (AID 488982); note: potency is the fitted concentration of half-maximal effect
How it was run: (§1)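 Tetracycline-induced HEK293 T-REx cells force-coupled to calcium signalling were incubated overnight at 30 C and dye-loaded at room temperature. Calcium flux over 180 s after compound addition flagged agonists; a further 180 s read after EC20 dopamine flagged potentiators.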

[2] = biological target: D(1A) dopamine receptor (Homo sapiens) (UniProt P21728); test: HTS Assay for Allosteric Agonists of the Human D1 Dopamine Receptor: Primary Screen for Antagonists (AID 488983);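 note: calcium flux response to an EC80 dopamine challenge measured with no-wash dye; nearly all actives have a fitted effect of over 65% in size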; note: potency is the fitted concentration of half-maximal effect
How it was run: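 Calcium-flux read-out in inducible HEK293 T-REx cells expressing D1, dye-loaded 30–90 min at room temperature. Kinetic reads: 180 s after compound (agonist phase), then 180 s after an EC80 dopamine challenge.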

[3] = Validation screen for small molecules that induce genotoxicity in human embryonic kidney (HEK293T) cells expressing luciferase-tagged ELG1 (AID 493106); note: potency is the fitted concentration of half-maximal effect
How it was run: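 ELG1-luciferase reporter readout (ONE-Glo, 30 min, room temperature) after 16 hr compound treatment at 37 °C of HEK293T cells at 2,000 per well. Rising luminescence flags genotoxic stress.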

[4] = biological target: ATPase family AAA domain-containing protein 5 (Homo sapiens) (UniProt Q96QE3); test: Validation screen for small molecules that inhibit ELG1-dependent DNA repair in human embryonic kidney (HEK293T) cells expressing luciferase-tagged ELG1 (AID 493107); note: nearly all actives have a fitted effect of over 70% in size; note: potency is the fitted concentration of half-maximal effect
How it was run: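 Luciferase read-out, ONE-Glo, 30 min at room temperature, follows 16 h co-exposure at 37 C of compound and the DNA-damaging agent 5-fluorouridine. Cells: HEK293T with ELG1-luciferase fusion, 2,000 per well, DMSO as vehicle.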

[5] = biological target: D(1A) dopamine receptor (Homo sapiens) (UniProt P21728); test: HTS Assay for Allosteric Agonists of the Human D1 Dopamine Receptor: Primary Screen for Agonists (AID 488981); note: potency is the fitted concentration of half-maximal effect
How it was run: as §1

[6] = biological target: Thyrotropin-releasing hormone receptor (Homo sapiens) (UniProt P34981); test: qHTS for Small Molecule Agonists and Allosteric Enhancers of Human TRH Receptor: Validation Screen for Agonists (AID 493127;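 active = calcium activation more than 3 SD above the typical response in the agonist read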;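 note: intracellular calcium rise by fluo-8 fluorescence before TRH EC20 addition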); settings: TRH receptor agonist cell assay; at 2 µM; active compounds read high
How it was run: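 Compound-evoked intracellular calcium release in fluo-8-loaded TRHR cells, read kinetically on FDSS (Ex 480/Em 530, 1 s/cycle) after 23 nL pintool transfer. Agonist phase preceded 10 nM TRH EC20 addition.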

Sequence of D(1A) dopamine receptor (Homo sapiens) (P21728 whole entry, looked up): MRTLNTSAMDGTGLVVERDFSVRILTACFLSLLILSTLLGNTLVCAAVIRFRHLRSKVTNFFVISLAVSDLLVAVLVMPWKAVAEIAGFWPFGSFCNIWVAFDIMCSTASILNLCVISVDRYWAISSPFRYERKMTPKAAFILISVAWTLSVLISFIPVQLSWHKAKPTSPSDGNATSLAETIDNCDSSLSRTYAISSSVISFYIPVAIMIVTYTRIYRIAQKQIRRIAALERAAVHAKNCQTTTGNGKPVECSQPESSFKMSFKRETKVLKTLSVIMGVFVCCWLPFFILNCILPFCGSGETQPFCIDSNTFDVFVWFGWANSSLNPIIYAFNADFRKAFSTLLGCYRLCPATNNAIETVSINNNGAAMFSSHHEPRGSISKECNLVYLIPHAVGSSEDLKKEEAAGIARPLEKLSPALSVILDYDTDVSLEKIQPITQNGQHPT
Sequence of ATPase family AAA domain-containing protein 5 (Homo sapiens) (Q96QE3 whole entry, looked up, the tested form may be a part): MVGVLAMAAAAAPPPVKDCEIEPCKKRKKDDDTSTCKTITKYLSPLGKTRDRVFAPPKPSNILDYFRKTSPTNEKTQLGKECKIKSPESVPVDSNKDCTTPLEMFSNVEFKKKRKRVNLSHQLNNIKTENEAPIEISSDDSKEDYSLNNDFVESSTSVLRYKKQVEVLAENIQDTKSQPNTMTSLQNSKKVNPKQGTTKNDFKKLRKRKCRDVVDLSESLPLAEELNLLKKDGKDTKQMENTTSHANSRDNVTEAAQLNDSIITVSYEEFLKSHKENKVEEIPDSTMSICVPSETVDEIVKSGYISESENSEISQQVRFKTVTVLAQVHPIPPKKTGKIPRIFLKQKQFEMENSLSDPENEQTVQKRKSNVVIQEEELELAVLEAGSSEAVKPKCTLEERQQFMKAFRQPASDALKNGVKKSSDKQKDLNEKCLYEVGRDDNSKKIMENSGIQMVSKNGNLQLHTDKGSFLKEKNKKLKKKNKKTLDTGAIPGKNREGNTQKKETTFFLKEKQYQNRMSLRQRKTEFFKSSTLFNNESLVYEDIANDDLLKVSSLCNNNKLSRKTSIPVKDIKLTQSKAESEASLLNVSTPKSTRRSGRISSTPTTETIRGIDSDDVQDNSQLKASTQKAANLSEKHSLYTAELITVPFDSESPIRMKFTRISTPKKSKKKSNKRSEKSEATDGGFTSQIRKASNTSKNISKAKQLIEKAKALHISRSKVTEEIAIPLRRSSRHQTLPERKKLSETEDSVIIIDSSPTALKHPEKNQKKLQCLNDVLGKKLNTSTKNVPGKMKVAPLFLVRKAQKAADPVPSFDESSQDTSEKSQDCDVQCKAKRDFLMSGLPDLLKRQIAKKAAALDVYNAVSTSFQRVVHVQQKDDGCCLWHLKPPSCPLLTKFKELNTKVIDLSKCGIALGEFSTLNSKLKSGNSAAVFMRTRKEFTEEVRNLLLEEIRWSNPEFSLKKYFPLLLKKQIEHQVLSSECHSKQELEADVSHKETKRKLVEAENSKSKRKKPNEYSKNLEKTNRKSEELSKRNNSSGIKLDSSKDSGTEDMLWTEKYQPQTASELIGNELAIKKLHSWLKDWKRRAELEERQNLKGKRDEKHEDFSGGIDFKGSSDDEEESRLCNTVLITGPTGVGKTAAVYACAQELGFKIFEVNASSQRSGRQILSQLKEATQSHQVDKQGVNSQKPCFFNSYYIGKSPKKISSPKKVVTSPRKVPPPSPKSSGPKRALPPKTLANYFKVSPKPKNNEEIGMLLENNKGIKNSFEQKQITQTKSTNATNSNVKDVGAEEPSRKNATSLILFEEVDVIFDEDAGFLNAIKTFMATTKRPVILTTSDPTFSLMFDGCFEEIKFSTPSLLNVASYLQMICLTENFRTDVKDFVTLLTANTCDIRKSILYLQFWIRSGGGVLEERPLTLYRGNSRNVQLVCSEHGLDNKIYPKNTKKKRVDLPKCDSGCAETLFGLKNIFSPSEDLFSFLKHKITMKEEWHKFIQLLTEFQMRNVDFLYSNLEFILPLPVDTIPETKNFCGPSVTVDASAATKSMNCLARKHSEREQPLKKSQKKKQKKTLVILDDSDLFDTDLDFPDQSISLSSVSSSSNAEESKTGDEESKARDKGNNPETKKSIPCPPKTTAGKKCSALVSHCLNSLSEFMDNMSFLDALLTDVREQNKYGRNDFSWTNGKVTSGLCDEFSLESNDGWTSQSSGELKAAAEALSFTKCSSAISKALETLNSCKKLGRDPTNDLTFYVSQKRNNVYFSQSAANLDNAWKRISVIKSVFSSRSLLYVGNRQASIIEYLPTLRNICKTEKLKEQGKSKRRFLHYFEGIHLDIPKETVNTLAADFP
Sequence of Thyrotropin-releasing hormone receptor (Homo sapiens) (P34981 whole entry, looked up): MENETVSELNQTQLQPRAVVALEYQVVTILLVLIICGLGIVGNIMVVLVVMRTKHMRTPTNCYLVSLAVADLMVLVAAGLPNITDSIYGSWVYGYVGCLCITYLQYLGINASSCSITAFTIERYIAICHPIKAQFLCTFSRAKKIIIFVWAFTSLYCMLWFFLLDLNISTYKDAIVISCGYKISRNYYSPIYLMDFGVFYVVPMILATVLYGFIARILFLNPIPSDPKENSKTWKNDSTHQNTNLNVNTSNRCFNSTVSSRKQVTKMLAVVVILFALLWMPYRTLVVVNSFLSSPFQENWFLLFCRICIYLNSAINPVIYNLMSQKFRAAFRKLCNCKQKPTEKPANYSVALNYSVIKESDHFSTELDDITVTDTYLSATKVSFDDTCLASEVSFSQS

Row | SMILES | Potency [1] | Potency [2] | Potency [3] | Potency [4] | Potency [5] | activation [6]
1 | C[C@H]1CC2C3CCC4=CC(=O)C=C[C@]4(C)[C@@]3(Cl)[C@@H](O)C[C@]2(C)[C@@]1(O)C(=O)CO (some centres not stated) | inactive | inactive | inactive | inactive | – | –
2 | CSc1nc(N)c2ncn([C@@H]3O[C@H](COP(=O)(O)OP(=O)(O)O)C(O)[C@H]3O)c2n1 (some centres not stated) | 0.0517 µM (active) | – | – | – | – | –
3 | C[C@](Cc1ccc(O)c(O)c1)(NN)C(=O)O | – | inactive | inactive | inactive | inactive | –
4 | CN1CCc2cc(Cl)c(O)cc2[C@@H](c2ccccc2)C1 | inactive | – | inactive | inactive | inactive | –
5 | c1ccc2c(c1)CCC[C@H]2Nc1nc2ccccc2[nH]1 | inactive | inactive | inactive | – | – | –
6 | O=[N+]([O-])c1cccc2c(Br)[nH]nc12 | inactive | inactive | inactive | inactive | inactive | -3.31%
7 | N[C@H](C(=O)O)[C@H](Cc1ccccc1)C(=O)O | inactive | inactive | inactive | inactive | inactive | –
8 | CCCCCCCCCCC(C)(C)C(=O)Nc1c(OC)cc(OC)cc1OC | inactive | – | inactive | inactive | inactive | –
9 | CN(C)CCCc1cc(C(=O)Nc2ccc(-c3ccncc3)cc2)ccc1O | inactive | inactive | inactive | inactive | inactive | –
10 | c1ccc(C(NCCNC(c2ccccc2)c2ccccc2)c2ccccc2)cc1 | inactive | – | inactive | inactive | inactive | –
11 | CC[n+]1c(/C=C/C=C2/N(C)c3ccccc3C2(C)C)sc2ccccc21 | inactive | inactive | inactive | 2.31 µM (active) | 11.2 µM (active) | –
12 | COc1ccc(-c2cc3ncc(C)n3c(Nc3ncccc3C(N)=O)n2)cc1OC | inactive | inactive | inactive | 1.03 µM (active) | inactive | –
13 | N#Cc1cc([N+](=O)[O-])c2sc(C(N)=O)[n+]([O-])c2c1 | inactive | inactive | inactive | 16.4 µM (active) | inactive | –
14 | CCCn1c(=O)c(C)cn2nc(N)nc12 | inactive | inactive | inactive | inactive | – | –
15 | Brc1c(Br)c(Br)c2[nH]cnc2c1Br | – | inactive | inactive | 4.61 µM (active) | inactive | –
16 | CN1Cc2sccc2C(c2ccc(O)c(O)c2)C1 (configuration not stated) | inactive | 0.355 µM (active) | inactive | inactive | – | –
17 | Nc1nc2c(nc(Br)n2C2OC3COP(=O)(O)O[C@@H]3C2O)c(=O)[nH]1 (some centres not stated) | inactive | inactive | inactive | inactive | inactive | –
18 | O=c1cc(-c2ccccc2F)[nH]c2cc3c(cc12)OCO3 | inactive | inactive | 5.17 µM (active) | inactive | inactive | –

From PubChem BioAssay (NCATS)
